Several values for one entry are separate records, joined by “and”; a condition that tells them apart may be missing. Equal values may be shown once. Among all 1,300 compounds or so, about 1,000 (77%) were called active. Roughly 7% stayed inconclusive and do not appear here. Calls follow the shape of the dose curve; as a rule, active = well fitted inhibition curve with a large enough effect; inconclusive = small, poorly fitted or top-dose-only effect; inactive = no such curve, though single readings can be large or run the other way. The set was probably picked from earlier hits. This is one part of the list.
Potency is read from the fitted curve at half-maximal effect.

The assay is described as follows: qHTS of small molecules that selectively kill Giardia lamblia: Hit Validation.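 Also: viability measured as ATP content by luminescence so killing lowers signal; trophozoites exposed to compounds for 48 h anaerobically at 37 °C; nearly all actives have a fitted effect of over 65% in size.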 Particulars: Giardia lamblia trophozoite viability, dose-response; series mostly up to 38.3 µM. In short, it runs like this:
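Luminescence from cellular ATP indicates surviving trophozoites (100 cells/well) following 48 hrs anaerobic compound treatment at 37 deg C; signal develops 15-30 min at room temperature.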
(In qHTS, concentration-response curves come from the screen itself.)
`Cc1cc(C)c2sc(NC(=O)c3ccc([N+](=O)[O-])o3)nc2c1`: the Potency was 1.16 µM (active).

`O=C(Nc1ncc([N+](=O)[O-])s1)c1ccco1`: the Potency was 0.818 µM (active).

Regarding `Cc1cnc([N+](=O)[O-])n1CCOC(=O)NC(=O)c1c(F)cccc1F`, the Potency was 1.3 µM (active).

As to `O=C(Nc1ccccc1C(=O)O)c1ccc(NC(=O)C2CC2)cc1`, the Potency is 4.1 µM (active).

For `O=C(c1ccco1)N1CCN(c2c([N+](=O)[O-])nn(-c3ccc(Cl)cc3)[n+]2[O-])CC1`, the Potency was 0.918 µM (active).

For `COc1cc2nc(N3CCN(C)CC3)nc(NC(C)C)c2cc1OC`, the Potency is 0.918 µM (active).

Turning to `Cc1ccc(-c2c(C(=O)N/N=C/C3CC=CCC3)nnn2-c2nonc2N)cc1` (stereo unspecified), the Potency entry was “inactive”.

`COc1ccccc1C(=O)NC(=O)OCCn1c(C)cnc1[N+](=O)[O-]`: the Potency was 0.579 µM (active).

With `O=c1c2ccccc2sc2ccc(C#CC3(O)CCCCC3)cc12`, the Potency was 0.65 µM (active).

As for `CC(CC(=O)Nc1ncc([N+](=O)[O-])s1)c1ccccc1` (stereo unspecified), the Potency was 0.206 µM (active).

Regarding `N#C/C(=C(/O)c1ccc([N+](=O)[O-])s1)c1nc2ccccc2[nH]1`, the Potency is 2.31 µM (active).

For `Cc1ccc(C(=O)c2c3ccc([N+](=O)[O-])cc3[n+]([O-])n2CCC(N)=O)cc1`, the Potency is 6.5 µM (active).

In the case of `COc1ccc(-c2ncn(CCC#N)c2[N+](=O)[O-])cc1`, the Potency was 0.206 µM (active).

For the compound `COc1ccc(C(=O)c2c3ccccc3[n+]([O-])n2CCCN)cc1`, the Potency was 1.03 µM (active) and 3.26 µM (active).

`COc1ccc(-c2nc3c(=O)n(C)c(=O)nc-3n(C)n2)cc1`: the Potency is 0.163 µM (active).

`Cc1c(C(=O)O)sc2nc(SCC(=O)Nc3ccc(S(=O)(=O)NC(C)(C)C)cc3)[nH]c(=O)c12`: the Potency entry is “inactive”.

Take `C#CCCOC(=O)Nc1ccccc1`: the Potency entry is “inactive”.

As to `CC(=O)NC(Cc1ccccc1F)C(=O)NC1CCN(c2ncccc2[N+](=O)[O-])CC1` (stereo unspecified), the Potency is 2.31 µM (active).

Consider `COc1cc2nc(N3CCCCC3)nc(NC3CCN(Cc4ccccc4)CC3)c2cc1OC`, for which the Potency is 2.05 µM (active).

`O=[N+]([O-])c1ccc(-c2ccn[nH]2)o1`: the Potency was 0.0516 µM (active).

As to `O=C(Nc1cc(S(=O)(=O)N2CCOCC2)ccc1N1CCOCC1)c1ccc([N+](=O)[O-])s1`, the Potency is 4.1 µM (active).

For the compound `Cc1nc([N+](=O)[O-])cn1-c1nc2ccccn2c1[N+](=O)[O-]`, the Potency was 1.83 µM (active).

With `Cc1ccccc1OCC(=O)N/N=C/c1ccc([N+](=O)[O-])o1`, the Potency is 0.516 µM (active).

On to `CC(=O)c1c(C)n([O-])c2ccc(C)cc2[n+]1=O`, for which the Potency is 0.41 µM (active).

Turning to `C[C@@H]1CN([C@@H](C)CO)C(=O)c2cccc(NS(=O)(=O)c3cccs3)c2O[C@H]1CN(C)Cc1ccc(C(F)(F)F)cc1`, the Potency was 3.65 µM (active).

Regarding `CN(C)c1ccc2nsnc2c1[N+](=O)[O-]`, the Potency was 3.65 µM (active).

Turning to `CC(=O)NC(Cc1ccccc1)C(=O)NC1CCN(c2ncccc2[N+](=O)[O-])CC1` (stereo unspecified), the Potency was 1.63 µM (active).

With `COc1ccc(-c2nnc(NC(=O)c3ccc([N+](=O)[O-])o3)o2)c(OC)c1`, the Potency is 2.05 µM (active).

Turning to `O=[N+]([O-])c1cc(S(=O)(=O)N2CCCC2)ccc1N/N=C/c1ccncc1`, the Potency was 2.31 µM (active).

Turning to `Cc1ccc(S(=O)(=O)N2[C@@H](c3ccc(F)cc3)C(C(=O)O)=CC[C@H]2c2ccc(Cl)cc2)cc1`, the Potency entry was “inactive”.

For the compound `Fc1cc2[nH]cnc2cc1Cl`, the Potency entry is “inactive”.

For the compound `CCN(CC)CCOC(=O)c1ccc(N/C=C(/C#N)c2nc(-c3ccc4c(c3)OCO4)cs2)cc1`, the Potency is 2.05 µM (active).

As for `COc1ccc(/C=C/c2ccc3ccccc3n2)c(OC)c1`, the Potency was 2.31 µM (active).

Regarding `Cc1ncc([N+](=O)[O-])n1CCOC(=O)Nc1ccc(Cl)c(Cl)c1`, the Potency was 0.23 µM (active).

Take `Cc1ccc(N=c2c([N+](=O)[O-])nn(-c3ccccc3)n2O)c(C)c1`: the Potency was 1.03 µM (active).

Regarding `CCCCOc1ccc(C(=O)NCC(=O)NCCCn2nc(C)cc2C)cc1`, the Potency result is “inactive”.

For `CCOn1c(=O)c(-c2cccc([N+](=O)[O-])c2)[n+]([O-])c2ccccc21`, the Potency is 1.03 µM (active).

In the case of `N/C(=N\O)c1ccc([N+](=O)[O-])s1`, the Potency was 2.9 µM (active).

For the compound `O=[N+]([O-])c1nn(-c2ccc3c(c2)OCCO3)n(O)c1=NCCC1=CCCCC1`, the Potency was 1.63 µM (active).

As to `NC(=O)c1ccsc1NC(=O)c1ccc(N2CCCC2=O)cc1`, the Potency was 2.59 µM (active).

With `CCCNC(=O)Cn1c(=O)n(C)c2ccccc21`, the Potency result was “inactive”.

With `O=C(CCS(=O)(=O)c1ccccc1)Nc1ncc([N+](=O)[O-])s1`, the Potency is 1.16 µM (active).

With `O=C(N/N=C/c1ccc([N+](=O)[O-])o1)c1ccc2c(c1)OCO2`, the Potency was 0.818 µM (active).

On to `CN(C)CCCN=c1cc(-c2ccccc2)oc2ccc(Cl)cc12`, for which the Potency is 0.579 µM (active).

As to `O=C(NC(=S)Nc1ccc(CN2CCOCC2)cc1)c1ccc([N+](=O)[O-])cc1Cl`, the Potency was 4.1 µM (active).

In the case of `Cc1cc(=O)oc2cc(O)c(N=Nc3ccccc3)cc12`, the Potency was 1.03 µM (active).

In the case of `COc1cc(C2CC(=O)Oc3cc(C)c(Cl)c(C)c32)cc(OC)c1OC` (stereo unspecified), the Potency result is “inactive”.

With `CC(=O)Nc1ccc(/C=C/c2noc(-c3ccccc3O)n2)cc1`, the Potency result is “inactive”.

As to `COc1cc(CNc2nnnn2C)cc(OC)c1OC`, the Potency result is “inactive”.

Regarding `O=C(Nc1ccccc1)Nc1ccc(C(=O)N2CCCC2)cc1`, the Potency is 5.79 µM (active).

Regarding `Clc1ccc(CSc2nc3ccncc3[nH]2)cc1`, the Potency was 0.579 µM (active).

With `Cc1ccc(OCC(=O)c2cc(C)n(C)c2C)c([N+](=O)[O-])n1`, the Potency was 1.45 µM (active).

As for `COc1ccc(OC)c2sc(N3CCN(C(=O)c4ccc([N+](=O)[O-])s4)CC3)nc12`, the Potency was 2.59 µM (active).

In the case of `C=Cc1ccc(CN2CCCN(Cc3ccc(F)cc3)S2(=O)=O)cc1`, the Potency result was “inactive”.

With `Cn1nc(-c2ccc(F)cc2)nc2c(=O)n(C)c(=O)nc1-2`, the Potency was 0.103 µM (active).

On to `COc1ccc(/C(O)=C2/C(=O)C(=O)N(CCCN3CCOCC3)C2c2ccc(N(C)C)cc2)cc1` (stereo unspecified), for which the Potency entry is “inactive”.

Consider `CCOc1cc(C=O)ccc1OCCn1c([N+](=O)[O-])cnc1C`, for which the Potency is 0.65 µM (active).

As for `Cc1nc2c(ccc3nc(NC(=O)c4ccc5c(c4)OCCO5)sc32)s1`, the Potency was 3.26 µM (active) and 3.65 µM (active).

As to `O=C(Nc1cccc2ccccc12)c1ccc([N+](=O)[O-])o1`, the Potency was 1.03 µM (active).

With `O=C(Nc1cc([N+](=O)[O-])c2[nH]c(=O)c3ccccc3c2c1)C(F)(F)F`, the Potency is 1.03 µM (active).

Consider `CCN(CC)CCCC(C)Nc1cc(/C=C/c2ccccc2Cl)nc2cc(Cl)ccc12` (stereo unspecified), for which the Potency is 3.26 µM (active).

`Cc1cnc([N+](=O)[O-])n1CCOC(=O)NC(=O)c1ccc(F)cc1`: the Potency is 1.16 µM (active).

Consider `COc1cccc(/C=C/c2ccc3ccccc3n2)c1OC(C)=O`, for which the Potency was 8.18 µM (active).

On to `O=c1cccc(-c2ccccc2)[nH]1`, for which the Potency entry is “inactive”.

Regarding `COc1ccc2c3n([n+]([O-])c2c1)CCN=C3c1cc(Cl)c(N)c(Cl)c1`, the Potency is 0.183 µM (active).

As for `Nc1ncnc2c1ncn2C1O[C@H](CO)[C@@H](O)[C@@H]1O` (stereo partly specified), the Potency is 0.818 µM (active).

`O=[N+]([O-])c1nn(-c2ccccc2)n(O)c1=NCCc1ccccc1`: the Potency was 3.26 µM (active).

Regarding `COc1ccccc1C1C([N+](=O)[O-])=CC([N+](=O)[O-])=CN1C` (stereo unspecified), the Potency is 2.59 µM (active).

Take `NC(=S)NN=C1CCCCCCCC1`: the Potency is 23.1 µM (active).

`CCc1ccc(C(=O)Nc2nc3ccccc3[nH]2)cc1`: the Potency is 0.46 µM (active).

On to `Cc1ncc([N+](=O)[O-])n1CCOC(=O)c1ccc(Cl)cc1Cl`, for which the Potency is 0.818 µM (active).

With `CCCCC(CC)C(=O)Nc1ncc([N+](=O)[O-])s1` (stereo unspecified), the Potency is 0.23 µM (active).

On to `Cc1ccc(C(=O)c2c3ccc([N+](=O)[O-])cc3[n+]([O-])n2CCCN)cc1`, for which the Potency was 4.6 µM (active).

On to `COc1ccc(S(=O)(=O)N2CCN(C(=O)c3ccc([N+](=O)[O-])o3)CC2)cc1`, for which the Potency is 1.3 µM (active).

`O=[N+]([O-])/C(Cl)=C(/NCCO)C(Cl)=C(Cl)Cl`: the Potency is 0.259 µM (active).

As for `CC(C)C(=O)NC(=S)Nc1ccc(S(=O)(=O)N2CCCC2)cc1`, the Potency result is “inactive”.

On to `Nc1c(Cl)cc(C2=NCCn3c2c2ccccc2[n+]3[O-])cc1Cl`, for which the Potency is 0.326 µM (active).

With `CCC(C)Nc1ccc(NC(C)CC)cc1` (stereo unspecified), the Potency was 0.183 µM (active).

As for `COC(=O)[C@]1(Cc2ccccc2)N[C@H](CN(C)C(=O)c2ccccc2)[C@@H]2C(=O)N(C)C(=O)[C@@H]21`, the Potency result is “inactive”.

Consider `COc1cc(/C=C2\SC(=O)N(Cc3ccc(F)cc3)C2=O)cc([N+](=O)[O-])c1O`, for which the Potency was 1.83 µM (active).

In the case of `CC1=C(C(=O)Nc2ccc(CC(=O)NCc3ccc(OC(C)C)cc3)cc2)SCCO1`, the Potency is 4.1 µM (active).

On to `O=C(COC(=O)c1cc(Cl)ccc1O)NC(=O)NCc1ccccc1`, for which the Potency result was “inactive”.

For the compound `COC(=O)Nc1nc2ccc(C(=O)c3cccs3)cc2[nH]1`, the Potency was 0.23 µM (active).

For the compound `CC(Oc1cccnc1[N+](=O)[O-])C(=O)Nc1cccc(Cl)c1` (stereo unspecified), the Potency is 3.65 µM (active).

`O=C(Nc1nccs1)c1cc([N+](=O)[O-])ccc1Cl`: the Potency was 2.59 µM (active).

As for `COc1ccc(CC(=O)NCC(=O)Nc2ccccc2Br)cc1`, the Potency result is “inactive”.

As for `COc1ccccc1-n1cc2c([N+](=O)[O-])cc([N+](=O)[O-])cc2n1`, the Potency is 1.63 µM (active).

Consider `Cc1ccc(NC(=O)C2CCN(S(=O)(=O)c3cc([N+](=O)[O-])ccc3Cl)CC2)nc1`, for which the Potency is 4.6 µM (active).

Consider `Cc1oc2cc([N+](=O)[O-])c(O)c([N+](=O)[O-])c2c1C(=O)c1ccc(Br)cc1`, for which the Potency was 2.31 µM (active).

As for `O=[N+]([O-])c1cccc(S(=O)(=O)c2ccc(NCCOCCO)c([N+](=O)[O-])c2)c1`, the Potency is 1.63 µM (active).

Take `COc1ccc(C(=O)c2c3ccc([N+](=O)[O-])cc3[n+]([O-])n2CCCN)cc1`: the Potency is 7.29 µM (active).

For the origin of these results see PubChem BioAssay AID588397 (National Center for Advancing Translational Sciences (NCATS), 2011).
